# Rows were chosen to be rich in hits. Some 9.3% of all compounds tested hit in one or more screens of this group.
# ELG1 repair inh – ELG1-dependent DNA repair inhibition | HEK293T ELG1-luciferase reporter, luminescence, 16 h; DNA damage induced by 5-fluorouridine | Potency, µM (series often up to 46.1 µM), for the others: at the highest dose activity change, negative = inhibition, usual class: inhibitors | 330,000 tested, 2.3% active | AID 504467; note: % is set by controls: 0 for no effect and ±100 for the full control effect; nearly all actives have a fitted effect of over 55% in size
#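 HEK293T cells expressing luciferase-tagged ELG1 (2,000/well) received 5-Fluorouridine plus compound or DMSO for 16 hr at 37 °C. Luciferase was read by ONE-Glo luminescence after 30 min at room temperature.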
# SMN2 splice up – SMN2 splice variant enhancement; HEK293 SMN2-luciferase splicing reporter, luminescence, 30-36 h; Potency, µM (titrated, usually from 46.1 µM), without a hit: at the highest dose activity change, positive = activation, hits mostly activators; 210,000 tested, 2.8% active; note: % of control where 0% means no effect; nearly all actives have a fitted effect of over 55% in size
#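 qHTS luciferase splicing reporter: luminescence rises when SMN2 exon 7 is included in transfected HEK293 cells. Compound exposure lasted 30-36 h at 37C, with 4.5 mM final sodium butyrate as control, followed by a ONE-Glo read.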
# ELG1 genotox – genotoxicity induction in ELG1-luciferase HEK293T cells | 330,000 tested, 1.3% active | Potency, µM (series often up to 46 µM), for the others: top-dose activity change, positive = activation, hits mostly activators | HEK293T ELG1-luciferase reporter, luminescence, 16 h; note: % of control where 0% means no effect; nearly all actives have a fitted effect of over 60% in size
#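 Luminescence read-out: rising ELG1-luciferase signal, reflecting elevated ELG1 protein under genetic stress, flags genotoxic compounds. Cells were treated for 16 hr at 37 °C before ONE-Glo detection.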
# FLuc modulator – inhibits or activates purified firefly luciferase, miR-21 counter-screen | P08659 | purified FLuc, Km substrates, luminescence inhibition | Potency, µM (doses to about 57.5 µM), for the others: at the highest dose activity change, negative = inhibition, most hits filed as inhibitors | 360,000 tested, 6.9% active | AID 588342;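 note: plate controls were vehicle for no effect and reference inhibitor for full effect; nearly all actives have a fitted effect of over 55% in size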
# Target sequence (P08659 whole entry, looked up): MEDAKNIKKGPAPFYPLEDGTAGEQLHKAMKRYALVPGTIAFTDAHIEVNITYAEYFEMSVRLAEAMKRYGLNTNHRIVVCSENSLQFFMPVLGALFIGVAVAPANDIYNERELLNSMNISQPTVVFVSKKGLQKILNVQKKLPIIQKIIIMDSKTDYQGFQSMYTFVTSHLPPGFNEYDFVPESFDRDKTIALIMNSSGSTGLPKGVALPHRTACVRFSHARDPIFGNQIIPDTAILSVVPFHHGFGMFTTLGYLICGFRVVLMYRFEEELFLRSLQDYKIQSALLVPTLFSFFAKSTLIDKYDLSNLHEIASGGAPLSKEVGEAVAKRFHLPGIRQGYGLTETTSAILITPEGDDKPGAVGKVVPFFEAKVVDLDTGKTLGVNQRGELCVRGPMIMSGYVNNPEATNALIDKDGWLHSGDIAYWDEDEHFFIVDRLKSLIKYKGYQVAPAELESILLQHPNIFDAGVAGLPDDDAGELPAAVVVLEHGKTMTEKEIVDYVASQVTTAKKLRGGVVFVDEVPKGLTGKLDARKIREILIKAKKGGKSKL
#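 Biochemical qHTS of compounds, final roughly 60 µM downward over six points, against 10 nM purified firefly luciferase using Km concentrations of substrates (10 uM D-luciferin, 10 uM ATP) in Tris acetate pH 7.5 buffer; luminescence output.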
# NPC1 prom act – activators of NPC1 promoter; 320,000 tested, 2.4% active; Potency, µM (highest dose often 9.22 µM), inactives show at the highest dose activation, usual class: activators; AID 485313; Huh7 NPC1 promoter luciferase reporter, 24 h; note: % of control where 0% means no effect; nearly all actives have a fitted effect of over 60% in size
#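 Stably transfected Huh7 (NPC1 promoter→luciferase), 1500 cells/well in Opti-MEM + 10% FBS, 2 h settle, then compound 24 h at 37 °C. Luminescence after 10 min with Amplite reagent.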
# Rab9 prom act – Rab9 promoter activation. Huh7 Rab9 promoter-luciferase reporter, luminescence, 24 h. Potency, µM (top dose mostly 9.22 µM), for inactives: at the top dose activation, negative = inhibition, usual class: activators. 320,000 tested, 2.8% active. AID 485297; note: % of control where 0% means no effect; nearly all actives have a fitted effect of over 60% in size
#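 Huh7 cells stably carrying a Rab9 promoter-luciferase reporter, 1500 cells per well in OP-MEM I with 10% FBS, treated with compound 24 hours at 37C. Luciferase activity read by luminescence after 10 minutes with Amplite reagent.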
# Starred values were filed as active, the others as inactive; ? = inconclusive; · = no result given; [ ] = dose if it differs, or a comment. Calls come from the whole dose curve; as a rule, active = well fitted curve in the direction sought with a large enough effect; inconclusive = small, poorly fitted or top-dose-only effect, or another doubt; inactive = no such curve, though single readings can be large; an effect the other way counts as inactive or inconclusive. Potency is the fitted concentration of half-maximal effect.
SMILES,ELG1 repair inh,SMN2 splice up,ELG1 genotox,FLuc modulator,NPC1 prom act,Rab9 prom act
CCOc1ccc2nc(SCC(=O)Nc3ccc4[nH]c(=O)[nH]c4c3)[nH]c2c1,-4%,·,0%,13µM*,7%,1%
Oc1ccccc1C1NN=C(c2ccccc2)S1 (centres undefined),?,·,?,0.48µM*,?,?
CCCNC(=O)Cn1nc(C(F)(F)F)cc1C,-4%,1%,-2%,-2%,0%,-2%
CC(=O)C1=C(C)N(Cc2ccco2)C(=O)C1(NC(=O)C1CCCCC1)C(F)(F)F (centres undefined),7%,-2%,2%,1%,-2%,-1%
O=C(Nc1c(C(=O)Nc2cccc3ccccc23)cnn1-c1ccccc1)c1ccco1,?,15%,-6%,-6%,-8%,1%
Cc1cc(-c2cc(N)n(-c3ccccc3)n2)c(C)n1C1CCCC1,?,1%,?,6µM*,3.5µM*,1.6µM*
CC1=NOC(=O)/C1=C/c1ccc(N(C)C)cc1,?,·,6%,7.6µM*,-1%,1%
O=C(CCC(=O)c1ccccc1)NCc1ccccc1,-6%,·,-1%,-16%,3%,-2%
C(=N\Nc1nccc(-c2cccnc2)n1)/c1ccccc1,?,·,12%,4.8µM*,1.8µM*,1.3µM*
O=C(NN=Cc1ccccc1Cl)c1ccc(-n2cnnn2)cc1,?,·,3%,·,·,·
NS(=O)(=O)c1cc(Br)c(N=Nc2ccc(O)c3ncccc23)c(Br)c1,·,15%[9.22 µM],·,·,·,·
NNC(=O)c1oc2nc(-c3cccs3)cc(-c3ccco3)c2c1N,?,·,3%,-2%,1%,-4%
COC(=O)c1cnn2c(C(F)(F)F)cc(-c3ccccc3)nc12,?,-6%,-4%,2%,-3%,-3%
CC(=O)N1CCN(Cc2nc3scc(-c4ccccc4)c3c(=O)[nH]2)CC1,-7%,-7%,-1%,-1%,-4%,-2%
COc1ccc(-c2csc3nc[nH]c(=O)c23)cc1OC,3%,·,0%,-3%,-1%,7%[1.84 µM]
C1CCN=C(Nc2nc3c(s2)CCCC3)CC1,?,10µM*,11%,?,?,?
O=C(COc1ccc(Cl)cc1Cl)Nc1ccccn1,?,-13%,-11%,0.076µM*,?,0.1µM*
Cc1ccnc(N/C=C/C(=O)c2ccc(Br)cc2)c1,?,·,?,0.95µM*,1.6µM*,1.1µM*
COc1ccc(C(=O)N2CCN(c3nc4cc(C)ccc4cc3C#N)CC2)c(OC)c1,?,-39%,-29%,0%,-6%,-8%
O=C(N/N=C/c1ccc(Sc2ccccn2)o1)c1cc2ccccc2cc1O,30%,?,13%,15µM*,-3%,0%
O=C(COC(=O)c1ccc(Cl)s1)c1cc2ccccc2o1,1%,22%,2%,24µM*,4%,2%
COC(=O)c1ccc(-c2noc(CN(C)CC3CCCCO3)n2)cc1 (centres undefined),?,10µM*,5%,-4%,7%,29%
O=[N+]([O-])c1ccc2nc(-c3ccc(OC(F)F)cc3)cn2c1,?,·,?,?,1µM*,1µM*
CCc1nnc(NC(=O)C2Cc3ccccc3CN2S(=O)(=O)CC)s1 (centres undefined),3%,5%,-9%,-4%,-2%,-4%
CCCSc1nnc2n(C)c(=O)c3c4c(sc3n12)CCC4,-3%,10%,-1%,-2%,-2%,-1%
SMILES,ELG1 repair inh,SMN2 splice up,ELG1 genotox,FLuc modulator,NPC1 prom act,Rab9 prom act
O=c1oc2ccccc2cc1-c1ccc(O)cc1,?,?,?,12µM*,?,3.5µM*
Nc1nnc(SCCCOc2ccc(F)cc2)s1,-6%,·,-5%,15µM*,-4%,3%
O=C(c1ccco1)N1CCN(C(c2cccs2)c2sc3ncnn3c2O)CC1 (centres undefined),5%,4%,5%,0%,-2%,0%
COC(=O)Cc1c(OC)ccn(CCc2c[nH]c3ccccc23)c1=O,?,11µM*,?,17µM*,?,3.2µM*
O=C(COc1ccccc1)Nc1nnc(-c2ccc(F)cc2)o1,0%,·,-9%,0%,-3%,-3%
O=C(N/N=C/c1ccoc1)c1ccc([N+](=O)[O-])cc1,-2%,·,7%,21µM*,4%,1%
COc1ccc(-c2nc(C#N)c(N3CCc4ccccc4C3)o2)cc1OC,?,-18%,-1%,-14%,-6%,-8%
CC(C(Sc1ccccc1N)c1ccccc1)[N+](=O)[O-] (centres undefined),?,·,?,9.5µM*,-14%,-3%
CSc1nnc(NC(=O)c2ccc(S(=O)(=O)N(C)C)cc2)s1,?,13µM*,?,11µM*,1.6µM*,0.56µM*
Cc1cc(C)cc(NC(=O)c2ccc3nc[nH]c3c2)c1,?,-4%,10%,6.7µM*,11%,13%
O=C(CSc1nnc(CCCN2C(=O)c3cccc4cccc(c34)C2=O)n1-c1ccccc1)N1CCCCC1,?,-43%,3%,-17%,0%,-6%
O=C(O)c1ccc(-c2nc(-c3ccc(Cl)c(Cl)c3)cs2)cc1,?,129%,0%,13µM*,3.2µM*,?
CC(C)(C)c1nc2scc(-c3cccs3)c2c(=O)o1,14%,·,0%,13µM*,0%,15%
C/C(=N\NC(=O)c1ccc(Cn2cc(Br)cn2)o1)c1cccc(NC(=O)C(C)C)c1,5.8µM*,4%,-11%,4%,-3%,2%
CCCn1c(=S)[nH]c2cc(C(=O)N3CCCC(C(=O)OCC)C3)ccc2c1=O (centres undefined),-29%,-49%,-11%,2%,-14%,-17%
O=C(c1ccccc1)c1ccc(OCCn2cnc3ccccc3c2=O)cc1,-15%,-40%,-2%,-12%,2%,1%
COc1cccc(/C=N/NC(=O)C(c2ccncc2)N2CCOCC2)c1 (centres undefined),0%,·,-3%,-3%,0%,-5%

# Source: PubChem
